From article PMC7862700, “An all-to-all approach to the identification of sequence-specific readers for epigenetic DNA modifications on cytosine”

Assays:
Experiment in all cases: DAPPL (digital affinity profiling via proximity ligation, sequencing); 10 mM Tris-HCl pH 7.5, 50 mM NaCl, 1 mM DTT, 4% glycerol, room temperature, 30 min; GST-TFs on glutathione beads, 16-mer random dsDNA library, 0.1% formaldehyde crosslink after washing; high values mean tight binding
Conditions in all cases: protein: recombinant; tags: N-terminal GST; dsDNA, one strand shown
ETV1 = ETV1 (Homo sapiens, UniProt P50549 1-477)
Method in brief: (§1)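 Human transcription factors were made in yeast as GST fusions, captured on glutathione beads and barcoded with DNA. With a tag-only sample included, the pool was incubated with 200 nmole of a random double-stranded 16-mer DNA library in Tris/NaCl/DTT/glycerol buffer at room temperature for 30 min, then crosslinked with 0.1% formaldehyde after washing, ligated by proximity, amplified and sequenced. For binding signal, each hexamer's read frequency for a factor is divided by its frequency for the tag-only sample.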

ERF = target: T1, ERF (Homo sapiens, UniProt P50548 1-548)
T1 sequence: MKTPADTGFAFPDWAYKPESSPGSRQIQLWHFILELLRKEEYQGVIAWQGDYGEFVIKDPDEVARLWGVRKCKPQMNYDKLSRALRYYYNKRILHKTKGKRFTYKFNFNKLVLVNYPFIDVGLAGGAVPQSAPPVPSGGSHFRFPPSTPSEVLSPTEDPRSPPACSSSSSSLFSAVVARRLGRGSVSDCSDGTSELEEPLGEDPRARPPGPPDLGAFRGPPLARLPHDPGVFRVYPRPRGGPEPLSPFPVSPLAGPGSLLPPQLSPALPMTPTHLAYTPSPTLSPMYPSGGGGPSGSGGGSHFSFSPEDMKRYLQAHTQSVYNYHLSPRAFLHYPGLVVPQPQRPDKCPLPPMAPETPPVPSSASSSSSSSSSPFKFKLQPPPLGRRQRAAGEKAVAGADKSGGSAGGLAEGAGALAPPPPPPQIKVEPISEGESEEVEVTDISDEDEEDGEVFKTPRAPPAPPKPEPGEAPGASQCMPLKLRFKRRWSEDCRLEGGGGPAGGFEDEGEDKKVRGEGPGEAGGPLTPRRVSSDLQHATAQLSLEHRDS
Method in brief: as §1

ETV3L = target: T2, ETV3L (Homo sapiens, UniProt Q6ZN32 1-361)
T2 sequence: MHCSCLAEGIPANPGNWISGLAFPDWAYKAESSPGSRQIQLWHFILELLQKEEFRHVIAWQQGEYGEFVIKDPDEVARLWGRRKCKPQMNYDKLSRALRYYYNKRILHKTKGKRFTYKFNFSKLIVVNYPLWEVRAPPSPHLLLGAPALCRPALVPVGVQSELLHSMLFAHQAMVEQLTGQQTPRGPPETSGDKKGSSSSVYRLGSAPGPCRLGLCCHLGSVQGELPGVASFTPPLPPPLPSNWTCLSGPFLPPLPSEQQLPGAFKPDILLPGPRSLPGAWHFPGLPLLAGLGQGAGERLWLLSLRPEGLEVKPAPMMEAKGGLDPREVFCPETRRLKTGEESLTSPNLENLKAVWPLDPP
Method in brief: as §1

ETS2 = target: T3, ETS2 (Homo sapiens, UniProt P15036 1-469)
T3 sequence: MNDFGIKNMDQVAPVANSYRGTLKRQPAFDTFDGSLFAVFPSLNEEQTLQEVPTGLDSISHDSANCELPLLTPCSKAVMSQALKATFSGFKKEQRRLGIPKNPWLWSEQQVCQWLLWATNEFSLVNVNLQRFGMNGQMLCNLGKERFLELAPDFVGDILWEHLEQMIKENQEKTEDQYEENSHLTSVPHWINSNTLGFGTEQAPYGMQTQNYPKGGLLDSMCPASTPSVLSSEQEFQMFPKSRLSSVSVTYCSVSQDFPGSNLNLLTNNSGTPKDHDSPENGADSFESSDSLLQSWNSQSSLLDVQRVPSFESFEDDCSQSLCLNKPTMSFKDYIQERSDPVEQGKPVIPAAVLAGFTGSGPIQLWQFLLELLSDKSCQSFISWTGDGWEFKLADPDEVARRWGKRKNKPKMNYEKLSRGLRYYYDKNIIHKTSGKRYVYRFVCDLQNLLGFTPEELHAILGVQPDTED
Method in brief: as §1

SPDEF = target: T4, SPDEF (Homo sapiens, UniProt O95238 1-335)
T4 sequence: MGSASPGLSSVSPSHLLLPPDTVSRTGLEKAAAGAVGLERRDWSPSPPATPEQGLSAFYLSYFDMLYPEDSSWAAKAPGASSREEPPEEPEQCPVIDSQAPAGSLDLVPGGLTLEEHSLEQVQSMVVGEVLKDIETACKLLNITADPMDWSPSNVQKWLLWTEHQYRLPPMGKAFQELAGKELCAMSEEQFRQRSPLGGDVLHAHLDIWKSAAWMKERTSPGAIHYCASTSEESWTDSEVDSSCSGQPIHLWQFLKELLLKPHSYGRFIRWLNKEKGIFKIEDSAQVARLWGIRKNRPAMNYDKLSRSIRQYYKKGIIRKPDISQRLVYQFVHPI
Method in brief: as §1

ETV7 = target: T5, ETV7 (Homo sapiens, UniProt Q9Y603 1-341)
T5 sequence: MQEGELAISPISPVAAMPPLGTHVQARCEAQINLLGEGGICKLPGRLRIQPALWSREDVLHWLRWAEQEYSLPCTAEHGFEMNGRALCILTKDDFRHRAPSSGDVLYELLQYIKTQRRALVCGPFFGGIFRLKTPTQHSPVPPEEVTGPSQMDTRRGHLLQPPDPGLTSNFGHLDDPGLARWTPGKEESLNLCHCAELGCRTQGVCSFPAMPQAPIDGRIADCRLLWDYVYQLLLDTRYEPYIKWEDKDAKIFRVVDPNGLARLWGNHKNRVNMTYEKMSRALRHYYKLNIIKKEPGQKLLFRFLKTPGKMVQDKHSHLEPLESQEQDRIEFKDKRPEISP
Method in brief: as §1

ELF5 = target: T6, ELF5 (Homo sapiens, UniProt Q9UKW6-2 1-255)
T6 sequence: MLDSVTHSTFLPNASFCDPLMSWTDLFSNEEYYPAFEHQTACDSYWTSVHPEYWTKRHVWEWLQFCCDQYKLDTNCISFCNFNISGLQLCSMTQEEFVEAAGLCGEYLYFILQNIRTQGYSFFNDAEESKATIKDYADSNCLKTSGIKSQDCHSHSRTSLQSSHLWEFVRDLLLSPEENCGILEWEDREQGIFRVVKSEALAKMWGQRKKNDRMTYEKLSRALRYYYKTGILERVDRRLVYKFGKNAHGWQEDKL
Method in brief: as §1

ETV3 = target: T7, ETV3 (Homo sapiens, UniProt P41162-2 1-143)
T7 sequence: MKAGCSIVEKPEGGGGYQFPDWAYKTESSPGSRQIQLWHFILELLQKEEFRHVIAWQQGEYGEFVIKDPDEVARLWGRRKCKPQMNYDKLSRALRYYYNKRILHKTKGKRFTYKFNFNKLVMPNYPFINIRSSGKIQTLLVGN
Method in brief: as §1

ETV6 = ETV6 (Homo sapiens, UniProt P41212 1-452)
Method in brief: as §1

ETV1, sequence (P50549 whole entry, the tested form may be a part): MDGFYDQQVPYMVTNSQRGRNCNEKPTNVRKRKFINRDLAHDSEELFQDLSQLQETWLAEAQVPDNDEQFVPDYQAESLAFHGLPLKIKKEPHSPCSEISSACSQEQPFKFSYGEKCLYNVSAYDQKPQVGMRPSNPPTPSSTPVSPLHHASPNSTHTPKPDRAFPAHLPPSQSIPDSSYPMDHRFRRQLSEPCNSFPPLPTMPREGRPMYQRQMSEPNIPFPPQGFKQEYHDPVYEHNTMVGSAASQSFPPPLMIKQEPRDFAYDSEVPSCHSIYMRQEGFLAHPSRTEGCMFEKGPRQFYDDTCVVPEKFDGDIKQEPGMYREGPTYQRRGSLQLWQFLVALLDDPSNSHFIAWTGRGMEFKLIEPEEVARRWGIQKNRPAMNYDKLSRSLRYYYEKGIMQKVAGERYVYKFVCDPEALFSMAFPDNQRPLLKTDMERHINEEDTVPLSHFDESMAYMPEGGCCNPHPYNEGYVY
ETV6, sequence (P41212 whole entry): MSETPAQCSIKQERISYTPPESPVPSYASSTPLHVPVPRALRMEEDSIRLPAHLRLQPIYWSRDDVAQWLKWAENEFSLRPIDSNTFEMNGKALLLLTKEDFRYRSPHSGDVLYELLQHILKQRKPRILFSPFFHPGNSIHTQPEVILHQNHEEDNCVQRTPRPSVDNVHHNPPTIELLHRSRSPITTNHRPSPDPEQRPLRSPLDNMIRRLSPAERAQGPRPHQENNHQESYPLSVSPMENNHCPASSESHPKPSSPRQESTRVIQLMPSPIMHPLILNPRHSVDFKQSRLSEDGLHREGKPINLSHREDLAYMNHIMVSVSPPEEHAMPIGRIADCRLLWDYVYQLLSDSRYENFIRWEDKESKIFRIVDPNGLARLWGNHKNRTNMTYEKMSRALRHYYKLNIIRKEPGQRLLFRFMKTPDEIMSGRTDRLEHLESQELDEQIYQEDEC

GTATAT
binding signal (ETV1): 1.18 fold enrichment (6-mer frequency, TF over GST control) | binding signal (ERF): 1.11 fold enrichment (6-mer frequency, TF over GST control) | binding signal (ETV3L): 1.16 fold enrichment (6-mer frequency, TF over GST control) | binding signal (ETS2): 1.14 fold enrichment (6-mer frequency, TF over GST control) | binding signal (SPDEF): 1.37 fold enrichment (6-mer frequency, TF over GST control) | binding signal (ETV7): 1.13 fold enrichment (6-mer frequency, TF over GST control) | binding signal (ELF5): 1.15 fold enrichment (6-mer frequency, TF over GST control) | binding signal (ETV3): 1.25 fold enrichment (6-mer frequency, TF over GST control) | binding signal (ETV6): 1.09 fold enrichment (6-mer frequency, TF over GST control)
